What was measured:
Experiment in all cases: DAPPL (digital affinity profiling via proximity ligation, sequencing); 10 mM Tris-HCl pH 7.5, 50 mM NaCl, 1 mM DTT, 4% glycerol, room temperature, 30 min; GST-TFs on glutathione beads, 16-mer random dsDNA library, 0.1% formaldehyde crosslink after washing; high values mean tight binding
FEV = molecular target: T1, FEV (Homo sapiens, UniProt Q99581 1-238); conditions: protein: recombinant; tags: N-terminal GST; dsDNA, one strand shown
T1 sequence: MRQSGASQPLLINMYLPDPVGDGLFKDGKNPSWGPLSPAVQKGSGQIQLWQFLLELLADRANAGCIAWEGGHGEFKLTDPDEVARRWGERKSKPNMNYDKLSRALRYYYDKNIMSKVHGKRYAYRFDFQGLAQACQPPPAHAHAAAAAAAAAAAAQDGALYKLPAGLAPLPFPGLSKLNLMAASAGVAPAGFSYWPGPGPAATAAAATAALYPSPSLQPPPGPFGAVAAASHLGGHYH
Procedure, shortened: (§1)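 Pools were built from human transcription factors expressed in yeast as GST fusions, captured on glutathione beads and DNA-barcoded, along with a tag-only sample. Incubation with 200 nmole of a 16-mer random double-stranded DNA library lasted 30 min at room temperature in Tris/NaCl/DTT/glycerol buffer, and was followed by washing, 0.1% formaldehyde crosslinking, proximity ligation, PCR amplification and Illumina NextSeq500 sequencing. Binding signal is the quotient of each hexamer's read frequency for a factor and its frequency for the tag-only sample.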

ETV5 = ETV5 (Homo sapiens, UniProt P41161 1-510); conditions: protein: recombinant; tags: N-terminal GST; dsDNA, one strand shown
ETV5, sequence (P41161 whole entry): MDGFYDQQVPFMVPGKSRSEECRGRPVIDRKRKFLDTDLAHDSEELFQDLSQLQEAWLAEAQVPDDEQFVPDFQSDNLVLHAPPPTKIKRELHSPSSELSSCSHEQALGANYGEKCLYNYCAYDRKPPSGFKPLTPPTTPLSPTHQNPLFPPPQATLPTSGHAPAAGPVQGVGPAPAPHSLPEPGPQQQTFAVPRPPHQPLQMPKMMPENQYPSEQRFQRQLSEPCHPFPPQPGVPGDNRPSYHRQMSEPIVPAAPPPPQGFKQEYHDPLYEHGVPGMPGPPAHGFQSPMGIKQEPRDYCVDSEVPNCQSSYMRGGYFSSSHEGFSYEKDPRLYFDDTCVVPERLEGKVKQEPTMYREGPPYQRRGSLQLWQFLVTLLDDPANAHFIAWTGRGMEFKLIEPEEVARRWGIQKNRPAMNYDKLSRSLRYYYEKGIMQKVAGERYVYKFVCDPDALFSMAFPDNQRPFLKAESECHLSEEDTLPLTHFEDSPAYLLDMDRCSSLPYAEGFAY
Procedure, shortened: as §1

HSF1 = HSF1 (Homo sapiens, UniProt Q00613 1-529); conditions: protein: recombinant; tags: N-terminal GST; chain copies: 3; dsDNA, one strand shown
HSF1, sequence (Q00613 whole entry): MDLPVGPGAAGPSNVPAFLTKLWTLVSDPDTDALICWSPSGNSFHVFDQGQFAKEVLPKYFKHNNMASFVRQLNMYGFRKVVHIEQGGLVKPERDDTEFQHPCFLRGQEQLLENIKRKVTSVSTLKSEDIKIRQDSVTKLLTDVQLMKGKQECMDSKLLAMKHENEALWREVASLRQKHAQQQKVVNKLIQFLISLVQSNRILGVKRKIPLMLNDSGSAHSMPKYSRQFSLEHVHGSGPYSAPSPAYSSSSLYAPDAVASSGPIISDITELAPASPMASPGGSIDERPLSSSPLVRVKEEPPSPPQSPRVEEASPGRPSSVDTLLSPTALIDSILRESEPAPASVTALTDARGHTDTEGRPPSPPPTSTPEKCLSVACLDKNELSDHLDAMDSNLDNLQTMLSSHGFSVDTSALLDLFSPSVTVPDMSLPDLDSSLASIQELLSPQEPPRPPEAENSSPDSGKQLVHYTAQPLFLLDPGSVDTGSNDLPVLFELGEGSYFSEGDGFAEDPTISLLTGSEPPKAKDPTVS
Procedure, shortened: as §1

SPIC = molecular target: T2, SPIC (Homo sapiens, UniProt Q8N5J4 1-248); conditions: protein: recombinant; tags: N-terminal GST; dsDNA, one strand shown
T2 sequence: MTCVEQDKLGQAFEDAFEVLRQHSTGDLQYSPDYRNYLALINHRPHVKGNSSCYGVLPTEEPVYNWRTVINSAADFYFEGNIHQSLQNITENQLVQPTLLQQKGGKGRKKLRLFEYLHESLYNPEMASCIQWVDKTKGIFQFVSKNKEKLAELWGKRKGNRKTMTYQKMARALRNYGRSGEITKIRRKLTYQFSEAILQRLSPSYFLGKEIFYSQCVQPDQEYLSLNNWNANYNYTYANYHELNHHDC
Procedure, shortened: as §1

ELF4 = ELF4 (Homo sapiens, UniProt Q99607 1-663); conditions: protein: recombinant; tags: N-terminal GST; dsDNA, one strand shown
ELF4, sequence (Q99607 whole entry): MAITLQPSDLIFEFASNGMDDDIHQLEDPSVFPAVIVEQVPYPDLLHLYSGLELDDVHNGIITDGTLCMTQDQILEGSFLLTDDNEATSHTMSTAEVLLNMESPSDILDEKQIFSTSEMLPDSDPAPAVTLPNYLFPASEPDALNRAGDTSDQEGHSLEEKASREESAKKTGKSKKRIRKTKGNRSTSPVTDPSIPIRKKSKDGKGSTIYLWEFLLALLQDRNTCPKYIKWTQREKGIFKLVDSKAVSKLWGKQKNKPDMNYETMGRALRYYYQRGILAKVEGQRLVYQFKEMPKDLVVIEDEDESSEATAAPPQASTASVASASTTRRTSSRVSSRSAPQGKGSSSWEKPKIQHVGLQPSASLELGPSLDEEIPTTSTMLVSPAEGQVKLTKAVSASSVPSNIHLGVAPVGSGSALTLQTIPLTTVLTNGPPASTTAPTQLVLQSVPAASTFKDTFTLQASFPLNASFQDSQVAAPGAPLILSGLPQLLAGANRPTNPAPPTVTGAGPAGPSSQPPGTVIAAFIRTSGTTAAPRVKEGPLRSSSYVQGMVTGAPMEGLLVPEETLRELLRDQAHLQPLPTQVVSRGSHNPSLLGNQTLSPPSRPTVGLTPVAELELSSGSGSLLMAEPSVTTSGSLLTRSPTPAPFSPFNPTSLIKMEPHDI
Procedure, shortened: as §1

ELK4 = molecular target: T3, ELK4 (Homo sapiens, UniProt P28324-2 1-405); conditions: protein: recombinant; tags: N-terminal GST; dsDNA, one strand shown
T3 sequence: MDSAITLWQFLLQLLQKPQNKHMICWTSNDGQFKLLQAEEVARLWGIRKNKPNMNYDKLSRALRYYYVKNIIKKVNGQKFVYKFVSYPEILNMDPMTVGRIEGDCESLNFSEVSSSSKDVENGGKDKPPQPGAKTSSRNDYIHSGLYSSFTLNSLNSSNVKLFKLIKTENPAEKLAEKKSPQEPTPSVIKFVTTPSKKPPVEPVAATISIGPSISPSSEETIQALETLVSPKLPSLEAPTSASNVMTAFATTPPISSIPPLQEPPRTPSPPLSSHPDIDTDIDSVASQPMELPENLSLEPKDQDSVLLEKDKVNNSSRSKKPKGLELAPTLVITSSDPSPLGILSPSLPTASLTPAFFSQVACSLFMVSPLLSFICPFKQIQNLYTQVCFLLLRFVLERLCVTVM
Procedure, shortened: as §1

ETV2 = molecular target: T4, ETV2 (Homo sapiens, UniProt O00321 1-342); conditions: protein: recombinant; tags: N-terminal GST; dsDNA, one strand shown
T4 sequence: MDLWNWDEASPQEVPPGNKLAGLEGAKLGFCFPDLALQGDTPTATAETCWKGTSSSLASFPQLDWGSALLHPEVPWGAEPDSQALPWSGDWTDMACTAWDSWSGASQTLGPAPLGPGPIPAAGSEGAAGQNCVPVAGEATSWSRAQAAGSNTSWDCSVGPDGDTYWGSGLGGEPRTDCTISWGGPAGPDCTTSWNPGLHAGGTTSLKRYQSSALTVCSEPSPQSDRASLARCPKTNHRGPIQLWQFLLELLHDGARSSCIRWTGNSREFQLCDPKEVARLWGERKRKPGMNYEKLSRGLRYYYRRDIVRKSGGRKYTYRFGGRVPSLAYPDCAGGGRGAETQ
Procedure, shortened: as §1

ELF3 = molecular target: T5, ELF3 (Homo sapiens, UniProt P78545 1-371); conditions: protein: recombinant; tags: N-terminal GST; dsDNA, one strand shown
T5 sequence: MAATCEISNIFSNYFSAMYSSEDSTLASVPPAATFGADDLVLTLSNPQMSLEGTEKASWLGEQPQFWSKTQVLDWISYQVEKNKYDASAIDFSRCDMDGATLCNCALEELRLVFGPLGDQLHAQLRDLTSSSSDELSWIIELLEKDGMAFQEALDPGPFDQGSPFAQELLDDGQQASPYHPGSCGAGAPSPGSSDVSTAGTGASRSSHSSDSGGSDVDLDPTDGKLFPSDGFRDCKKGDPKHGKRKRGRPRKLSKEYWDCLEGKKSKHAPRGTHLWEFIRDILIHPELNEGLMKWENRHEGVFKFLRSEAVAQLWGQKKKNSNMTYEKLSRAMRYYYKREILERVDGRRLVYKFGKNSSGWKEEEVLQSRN
Procedure, shortened: as §1

CRX = CRX (Homo sapiens, UniProt O43186 1-299); conditions: protein: recombinant; tags: N-terminal GST; dsDNA, one strand shown
CRX, sequence (O43186 whole entry): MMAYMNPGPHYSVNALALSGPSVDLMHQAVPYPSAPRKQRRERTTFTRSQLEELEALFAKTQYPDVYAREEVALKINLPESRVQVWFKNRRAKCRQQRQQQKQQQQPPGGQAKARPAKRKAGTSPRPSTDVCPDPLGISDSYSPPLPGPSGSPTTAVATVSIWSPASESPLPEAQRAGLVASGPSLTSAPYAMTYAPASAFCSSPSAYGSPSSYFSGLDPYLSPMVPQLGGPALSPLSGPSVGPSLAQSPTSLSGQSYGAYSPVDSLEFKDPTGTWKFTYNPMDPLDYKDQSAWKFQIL
Procedure, shortened: as §1

ETV1 = ETV1 (Homo sapiens, UniProt P50549 1-477); conditions: protein: recombinant; tags: N-terminal GST; dsDNA, one strand shown
ETV1, sequence (P50549 whole entry): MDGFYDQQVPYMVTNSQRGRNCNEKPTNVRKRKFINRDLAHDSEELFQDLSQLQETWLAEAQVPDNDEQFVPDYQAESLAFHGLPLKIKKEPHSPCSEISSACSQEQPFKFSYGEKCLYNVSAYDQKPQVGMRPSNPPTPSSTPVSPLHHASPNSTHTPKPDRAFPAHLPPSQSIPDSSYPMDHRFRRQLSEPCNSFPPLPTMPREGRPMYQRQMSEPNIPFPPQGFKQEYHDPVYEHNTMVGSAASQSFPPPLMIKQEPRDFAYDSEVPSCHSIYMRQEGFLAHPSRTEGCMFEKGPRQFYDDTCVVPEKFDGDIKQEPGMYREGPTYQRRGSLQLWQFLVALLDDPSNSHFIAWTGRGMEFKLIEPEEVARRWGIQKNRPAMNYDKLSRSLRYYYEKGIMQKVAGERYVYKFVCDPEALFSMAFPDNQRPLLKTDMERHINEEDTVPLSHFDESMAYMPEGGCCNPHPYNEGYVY
Procedure, shortened: as §1

ERF = molecular target: T6, ERF (Homo sapiens, UniProt P50548 1-548); conditions: protein: recombinant; tags: N-terminal GST; dsDNA, one strand shown
T6 sequence: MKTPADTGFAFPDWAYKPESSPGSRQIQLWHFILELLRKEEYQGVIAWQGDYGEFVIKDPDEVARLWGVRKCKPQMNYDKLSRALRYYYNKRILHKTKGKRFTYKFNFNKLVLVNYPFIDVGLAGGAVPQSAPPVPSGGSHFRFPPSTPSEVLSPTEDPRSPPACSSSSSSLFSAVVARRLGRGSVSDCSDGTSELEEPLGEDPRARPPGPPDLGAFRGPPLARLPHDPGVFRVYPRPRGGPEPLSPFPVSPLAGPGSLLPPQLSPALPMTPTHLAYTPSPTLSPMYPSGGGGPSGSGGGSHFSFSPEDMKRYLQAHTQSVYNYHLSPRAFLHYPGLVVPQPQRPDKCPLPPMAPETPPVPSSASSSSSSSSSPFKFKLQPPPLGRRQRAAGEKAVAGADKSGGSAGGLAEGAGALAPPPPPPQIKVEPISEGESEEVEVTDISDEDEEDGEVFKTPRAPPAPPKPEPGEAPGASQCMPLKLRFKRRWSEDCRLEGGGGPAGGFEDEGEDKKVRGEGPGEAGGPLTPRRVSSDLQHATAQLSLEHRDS
Procedure, shortened: as §1

ETV3L = molecular target: T7, ETV3L (Homo sapiens, UniProt Q6ZN32 1-361); conditions: protein: recombinant; tags: N-terminal GST; dsDNA, one strand shown
T7 sequence: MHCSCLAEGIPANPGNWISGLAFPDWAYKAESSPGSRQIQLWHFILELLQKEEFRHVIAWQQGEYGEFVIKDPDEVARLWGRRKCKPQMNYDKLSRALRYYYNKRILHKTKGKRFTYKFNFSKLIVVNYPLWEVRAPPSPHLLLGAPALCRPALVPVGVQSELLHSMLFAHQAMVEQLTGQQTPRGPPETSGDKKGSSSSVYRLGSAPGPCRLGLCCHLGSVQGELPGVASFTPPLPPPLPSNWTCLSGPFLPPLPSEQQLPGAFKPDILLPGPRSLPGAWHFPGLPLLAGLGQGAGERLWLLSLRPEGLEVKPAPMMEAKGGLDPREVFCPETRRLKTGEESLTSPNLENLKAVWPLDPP
Procedure, shortened: as §1

ETS2 = molecular target: T8, ETS2 (Homo sapiens, UniProt P15036 1-469); conditions: protein: recombinant; tags: N-terminal GST; dsDNA, one strand shown
T8 sequence: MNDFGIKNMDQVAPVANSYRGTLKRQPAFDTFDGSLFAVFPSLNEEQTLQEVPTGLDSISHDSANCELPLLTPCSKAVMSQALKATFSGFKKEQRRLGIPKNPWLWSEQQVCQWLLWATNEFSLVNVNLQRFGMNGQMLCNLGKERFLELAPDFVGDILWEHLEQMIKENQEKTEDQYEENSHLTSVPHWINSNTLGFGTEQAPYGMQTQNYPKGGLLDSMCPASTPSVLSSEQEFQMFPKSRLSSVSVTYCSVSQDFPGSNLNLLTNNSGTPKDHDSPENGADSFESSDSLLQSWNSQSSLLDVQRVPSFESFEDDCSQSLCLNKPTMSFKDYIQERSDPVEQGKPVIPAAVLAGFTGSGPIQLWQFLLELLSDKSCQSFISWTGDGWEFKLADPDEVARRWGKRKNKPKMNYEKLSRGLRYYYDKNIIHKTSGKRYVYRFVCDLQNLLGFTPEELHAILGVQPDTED
Procedure, shortened: as §1

SPDEF = molecular target: T9, SPDEF (Homo sapiens, UniProt O95238 1-335); conditions: protein: recombinant; tags: N-terminal GST; dsDNA, one strand shown
T9 sequence: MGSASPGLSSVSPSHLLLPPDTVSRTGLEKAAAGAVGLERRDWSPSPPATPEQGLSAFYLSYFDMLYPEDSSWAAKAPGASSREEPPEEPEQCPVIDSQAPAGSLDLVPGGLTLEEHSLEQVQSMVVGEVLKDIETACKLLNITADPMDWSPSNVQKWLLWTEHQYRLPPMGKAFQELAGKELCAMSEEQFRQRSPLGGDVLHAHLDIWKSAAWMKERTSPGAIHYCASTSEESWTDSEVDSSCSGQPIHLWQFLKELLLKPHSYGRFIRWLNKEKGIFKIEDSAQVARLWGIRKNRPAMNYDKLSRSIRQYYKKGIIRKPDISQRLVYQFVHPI
Procedure, shortened: as §1

ETV7 = molecular target: T10, ETV7 (Homo sapiens, UniProt Q9Y603 1-341); conditions: protein: recombinant; tags: N-terminal GST; dsDNA, one strand shown
T10 sequence: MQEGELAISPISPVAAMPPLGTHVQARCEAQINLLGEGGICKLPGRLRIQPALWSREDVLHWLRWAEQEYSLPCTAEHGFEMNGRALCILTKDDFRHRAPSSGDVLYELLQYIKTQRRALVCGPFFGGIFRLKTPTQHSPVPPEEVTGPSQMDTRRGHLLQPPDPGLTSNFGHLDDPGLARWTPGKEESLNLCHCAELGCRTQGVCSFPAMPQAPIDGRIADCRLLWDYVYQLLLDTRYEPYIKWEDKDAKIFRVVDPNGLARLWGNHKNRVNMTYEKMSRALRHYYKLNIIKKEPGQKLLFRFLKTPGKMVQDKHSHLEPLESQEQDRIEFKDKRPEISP
Procedure, shortened: as §1

ELF5 = molecular target: T11, ELF5 (Homo sapiens, UniProt Q9UKW6-2 1-255); conditions: protein: recombinant; tags: N-terminal GST; dsDNA, one strand shown
T11 sequence: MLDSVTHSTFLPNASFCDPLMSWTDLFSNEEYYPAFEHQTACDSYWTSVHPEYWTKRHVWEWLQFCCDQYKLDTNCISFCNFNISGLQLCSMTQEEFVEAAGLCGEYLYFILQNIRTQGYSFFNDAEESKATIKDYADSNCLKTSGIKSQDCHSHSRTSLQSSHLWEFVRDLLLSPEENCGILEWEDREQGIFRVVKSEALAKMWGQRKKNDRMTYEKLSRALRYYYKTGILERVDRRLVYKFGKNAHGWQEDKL
Procedure, shortened: as §1

ETV3 = molecular target: T12, ETV3 (Homo sapiens, UniProt P41162-2 1-143); conditions: protein: recombinant; tags: N-terminal GST; dsDNA, one strand shown
T12 sequence: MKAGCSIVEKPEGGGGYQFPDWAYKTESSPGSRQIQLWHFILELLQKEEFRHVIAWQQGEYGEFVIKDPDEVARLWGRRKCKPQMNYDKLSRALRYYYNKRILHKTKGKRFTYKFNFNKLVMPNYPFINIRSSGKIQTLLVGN
Procedure, shortened: as §1

ETV6 = ETV6 (Homo sapiens, UniProt P41212 1-452); conditions: protein: recombinant; tags: N-terminal GST; dsDNA, one strand shown
ETV6, sequence (P41212 whole entry): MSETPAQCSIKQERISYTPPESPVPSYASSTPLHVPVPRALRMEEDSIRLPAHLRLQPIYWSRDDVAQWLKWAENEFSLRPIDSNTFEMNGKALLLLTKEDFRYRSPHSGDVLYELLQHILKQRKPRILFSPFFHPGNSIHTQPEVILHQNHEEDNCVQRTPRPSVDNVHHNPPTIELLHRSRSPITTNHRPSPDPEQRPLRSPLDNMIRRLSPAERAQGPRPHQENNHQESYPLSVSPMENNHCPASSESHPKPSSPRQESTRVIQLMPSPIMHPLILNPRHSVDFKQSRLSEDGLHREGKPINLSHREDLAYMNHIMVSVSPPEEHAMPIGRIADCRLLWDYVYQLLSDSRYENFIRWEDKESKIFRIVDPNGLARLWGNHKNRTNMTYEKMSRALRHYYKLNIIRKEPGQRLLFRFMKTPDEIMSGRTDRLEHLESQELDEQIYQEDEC
Procedure, shortened: as §1

ATTCTA was tested, and the binding signal (FEV) was 1.14 fold enrichment (6-mer frequency, TF over GST control), the binding signal (ETV5) was 1.16 fold enrichment (6-mer frequency, TF over GST control) and the binding signal (HSF1) was 3.09 fold enrichment (6-mer frequency, TF over GST control). The binding signal (SPIC) was 1.26 fold enrichment (6-mer frequency, TF over GST control), the binding signal (ELF4) was 1.2 fold enrichment (6-mer frequency, TF over GST control) and the binding signal (ELK4) was 1.32 fold enrichment (6-mer frequency, TF over GST control). For the same sequence, the binding signal (ETV2) was 1.26 fold enrichment (6-mer frequency, TF over GST control), the binding signal (ELF3) was 1.24 fold enrichment (6-mer frequency, TF over GST control) and the binding signal (CRX) was 1.84 fold enrichment (6-mer frequency, TF over GST control). The binding signal (ETV1) was 1.2 fold enrichment (6-mer frequency, TF over GST control), the binding signal (ERF) was 1.32 fold enrichment (6-mer frequency, TF over GST control) and the binding signal (ETV3L) was 1.22 fold enrichment (6-mer frequency, TF over GST control). For the same sequence, the binding signal (ETS2) was 1.3 fold enrichment (6-mer frequency, TF over GST control), the binding signal (SPDEF) was 1.23 fold enrichment (6-mer frequency, TF over GST control) and the binding signal (ETV7) was 1.28 fold enrichment (6-mer frequency, TF over GST control). The binding signal (ELF5) was 1.15 fold enrichment (6-mer frequency, TF over GST control), the binding signal (ETV3) was 1.2 fold enrichment (6-mer frequency, TF over GST control) and the binding signal (ETV6) was 1.15 fold enrichment (6-mer frequency, TF over GST control).

From publication PMC7862700, “An all-to-all approach to the identification of sequence-specific readers for epigenetic DNA modifications on cytosine”
